Data taken from PubChem BioAssay (EPA / NIEHS).
Results filed as inconclusive are left out. Active and inactive are the calls of the source. How the source made its calls, unless noted: active means hit-call score of the fitted dose curve at least 0.9, where 1 is the maximum; inactive means score below 0.9.

What was measured:
[1] = target: Bile acid receptor (Homo sapiens) (UniProt Q96RI1); assay: ATG_FXR_TRANS: Attagene TRANS-FACTORIAL HepG2 Assay for Farnesoid X Receptor (FXR) (AID 2282979; active means hit-call score of the fitted dose curve at least 0.9, where 1 is the maximum;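 further: hits raise reporter mRNA above DMSO so AC50 marks FXR activation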); conditions: HepG2 Attagene TRANS FXR-GAL4 reporter transcription
Method in brief: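 After 24 h chemical treatment of transfected HepG2 cells, GAL4-UAS reporter transcripts driven by an exogenous FXR-GAL4 fusion were measured by RT-PCR and capillary electrophoresis. Increases over DMSO were fitted.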

[2] = target: Oxysterols receptor LXR-alpha (Homo sapiens) (UniProt Q13133); assay: ATG_LXRa_TRANS: Attagene TRANS-FACTORIAL HepG2 Assay for human Liver X Receptor alpha (LXRa) (AID 2282980; active means hit-call score of the fitted dose curve at least 0.9, where 1 is the maximum); conditions: HepG2 Attagene TRANS reporter, LXRa transactivation
Method in brief: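 In this multiplexed TRANS system, compounds act on HepG2 cells carrying GAL4-UAS reporter units and a receptor-GAL4 fusion for 24 h. Induced reporter RNA is amplified, fluorescently labelled and sized by capillary electrophoresis, with DMSO as baseline.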

[3] = target: Oxysterols receptor LXR-beta (Homo sapiens) (UniProt P55055); assay: ATG_LXRb_TRANS: Attagene TRANS-FACTORIAL HepG2 Assay for human Liver X Receptor beta (LXRb) (AID 2282981; active means hit-call score of the fitted dose curve at least 0.9, where 1 is the maximum); conditions: HepG2 Attagene TRANS GAL4-LXRb reporter, mRNA
Method in brief: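 Transient transfection HepG2 (multiplexed RTUs, GAL4-UAS); NR-Gal4 chimera; 24 h exposure; RNA → RT-PCR → 6-FAM primer extension → HpaI → CE; increase vs DMSO.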

[4] = ATG_M_06_TRANS: Attagene TRANS-FACTORIAL HepG2 Assay for M06 Transcription Factor (Internal Marker) (AID 2282983; active means hit-call score of the fitted dose curve at least 0.9, where 1 is the maximum;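 further: reporter transcript level by RT-PCR then capillary electrophoresis fluorescence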); conditions: HepG2 Attagene TRANS M06 internal marker reporter
Method in brief: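 Internal-marker background readout from a multiplexed TRANS reporter system in HepG2; 24 h dosing; mRNA induction quantified by RT-PCR plus capillary electrophoresis fluorescence; DMSO as negative control and baseline.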

[5] = target: Nuclear receptor subfamily 4 group A member 2 (Homo sapiens) (UniProt P43354); assay: ATG_NURR1_TRANS: Attagene TRANS-FACTORIAL HepG2 Assay for human Nuclear Receptor Related Protein 1 (NURR1) (AID 2282985; active means hit-call score of the fitted dose curve at least 0.9, where 1 is the maximum); conditions: HepG2 Attagene TRANS reporter, mRNA readout
Method in brief: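 Transient transfection of HepG2, human liver cells, with multiple GAL4-UAS reporter transcription units. Cells dosed 24 h, RNA isolated, reverse-transcribed, PCR-amplified, FAM-labelled, HpaI-digested, sized by capillary electrophoresis. DMSO served as negative control.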

[6] = ATG_NFI_CIS: Attagene CIS-FACTORIAL HepG2 Assay for human Nuclear Factor I (NFI) (AID 2282989); conditions: HepG2 cis-regulatory reporter, NFI response element transcription; actives raise or lower the signal
Method in brief: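 Cells: human liver HepG2, transiently transfected with promoter-regulated reporter transcription units. Exposure 24 h. Detection: fluorescent RT-PCR products separated by capillary electrophoresis, normalised to DMSO negative control.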

[7] = ATG_NF_kB_CIS: Attagene CIS-FACTORIAL HepG2 Assay for human Nuclear Factor Kappa B (NF-kB) (AID 2282991); conditions: HepG2 Attagene cis-factorial NF-kB reporter mRNA; actives raise or lower the signal
Method in brief: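 HepG2 cells transiently transfected with multiplexed cis-element reporter units measuring endogenous transcription factor activity; reporter mRNA read 24 h after dosing by RT-PCR, fluorescent labelling, HpaI digestion and capillary electrophoresis. Bidirectional fit against DMSO baseline.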

[8] = ATG_NRF2_ARE_CIS: Attagene CIS-FACTORIAL HepG2 Assay for human Nuclear Factor Erythroid 2 Related Factor 2 (NFR2) response to Antioxidant Response Elements (ARE) (AID 2282992); conditions: HepG2 Attagene ARE/NRF2 reporter, transcription factor activity; actives raise or lower the signal;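 on AC50: reporter mRNA level measured by RT-PCR and capillary electrophoresis fluorescence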
Method in brief: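 HepG2 cells transiently transfected with multiplexed cis-element reporter constructs, 24 h after chemical dosing; reporter mRNA quantified by RT-PCR, fluorescent primer extension, HpaI digestion and capillary electrophoresis. Bidirectional fit relative to DMSO.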

[9] = ATG_Oct_MLP_CIS: Attagene CIS-FACTORIAL HepG2 Assay for human Octamer-Binding Transcription Factor (Oct) (AID 2282993); conditions: HepG2 Attagene cis-factorial Oct reporter, mRNA; actives raise or lower the signal
Method in brief: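 HepG2, transient MRTU transfection, cis promoter elements; 24 h dosing; RT-PCR/CE fluorescence read-out of reporter mRNA; fit both directions vs DMSO.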

[10] = target: Cellular tumor antigen p53 (Homo sapiens) (UniProt P04637); assay: ATG_p53_CIS: Attagene CIS-FACTORIAL HepG2 Assay for human p53 Transcription Factor (AID 2282994); conditions: HepG2 p53 cis-element reporter, Attagene mRNA; actives raise or lower the signal
Method in brief: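 HepG2 cells transiently transfected with cis-regulated multiple reporter transcription units, dosed 24 h. Reporter mRNA measured by RT-PCR, 6-FAM primer extension, HpaI digestion and capillary electrophoresis; bidirectional fit relative to DMSO.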

[11] = BSK_3C_TissueFactor: BioMAP Diversity Plus: 3C Assay for Tissue Factor Biomarker Activity (AID 2282997); conditions: BioMAP 3C HUVEC, tissue factor biomarker readout; actives raise or lower the signal
Method in brief: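 Endothelial monolayers (human umbilical vein, primary) are dosed, incubated 24 h, and assayed for Tissue Factor by ELISA; DMSO serves as negative control for bidirectional fitting.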

[12] = BSK_3C_uPAR: BioMAP Diversity Plus: 3C Assay for Urokinase-type plasminogen activator receptor (uPAR) Biomarker Activity (AID 2282998); conditions: BioMAP 3C HUVEC, uPAR biomarker ELISA; actives raise or lower the signal
Method in brief: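 A multiplexed primary-cell system built on human umbilical vein endothelium was used, with chemical present for 24 h before reading. Cell-surface uPAR was detected by ELISA; signal change in either direction counted against DMSO.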

[13] = BSK_3C_VCAM1: BioMAP Diversity Plus: 3C Assay for Vascular cell adhesion molecule 1 (VCAM1) Biomarker Activity (AID 2282999); conditions: BioMAP 3C HUVEC, VCAM1 ELISA, cytokine-stimulated; actives raise or lower the signal
Method in brief: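 Endothelial cells from human umbilical vein are treated with test chemical. At 24 h, VCAM-1 is measured by ELISA, and responses in either direction are fitted relative to DMSO.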

[14] = BSK_4H_Eotaxin3: BioMAP Diversity Plus: 4H Assay for Eotaxin 3 Biomarker Activity (AID 2283000); conditions: primary human endothelial cells (HUVEC); actives raise or lower the signal
Method in brief: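 ELISA quantitation of CCL26 (Eotaxin-3) protein from chemically dosed human vascular endothelial cells at 24 h; increases and decreases both scored relative to DMSO-treated baseline.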

[15] = target: Glucocorticoid receptor (Homo sapiens) (UniProt P04150); assay: ATG_GR_TRANS: Attagene TRANS-FACTORIAL HepG2 Assay for human Glucocorticoid Receptor (GR) (AID 2282978; active means hit-call score of the fitted dose curve at least 0.9, where 1 is the maximum;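 further: activators score as hits since higher reporter transcript over DMSO is fitted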); conditions: HepG2 Attagene TRANS GR reporter, mRNA transcription
Method in brief: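 HepG2 cells transiently transfected with multiplexed reporter units in which chimeric NR-GAL4 proteins drive GAL4-UAS reporters; 24 h compound exposure. Reporter mRNA measured by RT-PCR, 6-FAM labelling, HpaI digestion and capillary electrophoresis; gain-of-signal fitted versus DMSO.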

[16] = ATG_M_32_TRANS: Attagene TRANS-FACTORIAL HepG2 Assay for M32 Transcription Factor (Internal Marker) (AID 2282984; active means hit-call score of the fitted dose curve at least 0.9, where 1 is the maximum;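 further: transcript level of a background control reporter unit measured by RT-PCR and capillary electrophoresis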); conditions: HepG2 Attagene TRANS M32 internal marker reporter
Method in brief: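 Measures reporter mRNA induction in human HepG2 liver cells after 24 h chemical treatment. Transcripts from transiently transfected GAL4-UAS reporter units are amplified, fluorescently labelled and sized by capillary electrophoresis; gain of signal relative to DMSO.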

[17] = target: Nuclear respiratory factor 1 (Homo sapiens) (UniProt Q16656); assay: ATG_NRF1_CIS: Attagene CIS-FACTORIAL HepG2 Assay for human Nuclear Respiratory Factor 1 (NRF1) Orphan Gene (AID 2282987); conditions: HepG2 NRF1 cis-element reporter, Attagene multiplex; actives raise or lower the signal
Method in brief: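 HepG2 cells transiently transfected with multiple reporter transcription units under cis-regulatory promoter control, so endogenous transcription-factor activity is read. After 24 h compound exposure, reporter mRNA quantified by RT-PCR, fluorescent labelling, HpaI digestion and capillary electrophoresis; bidirectional fitting versus DMSO.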

[18] = target: Transcriptional activator Myb (Homo sapiens) (UniProt P10242); assay: ATG_Myb_CIS: Attagene CIS-FACTORIAL HepG2 Assay for human Myeloblastosis (Myb) Proto-Oncogene Transcription Factor (AID 2282986); conditions: HepG2 Attagene CIS-FACTORIAL Myb reporter transcription; actives raise or lower the signal
Method in brief: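 HepG2 cells were transiently transfected with cis-regulated multiple reporter transcription units reflecting endogenous Myb activity, then exposed to compound for 24 hours. Reporter mRNA was measured by RT-PCR with capillary electrophoresis; bidirectional fitting versus DMSO baseline.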

[19] = target: Myc proto-oncogene protein (Homo sapiens) (UniProt P01106); assay: ATG_Myc_CIS: Attagene CIS-FACTORIAL HepG2 Assay for human Myelocytomatosis (Myc) Proto-Oncogene Transcription Factor (AID 2282990); conditions: HepG2, Attagene cis-reporter transcription factor activity; actives raise or lower the signal
Method in brief: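 HepG2, transient MRTU transfection (cis promoters, endogenous TFs); 24 h dosing; TriZol RNA → oligo(dT) RT → PCR → 6-FAM primer extension → HpaI cut → CE. Bidirectional fit vs DMSO.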

Measured: AC50

Sequence of Oxysterols receptor LXR-beta (Homo sapiens) (P55055 whole entry, looked up, the tested form may be a part): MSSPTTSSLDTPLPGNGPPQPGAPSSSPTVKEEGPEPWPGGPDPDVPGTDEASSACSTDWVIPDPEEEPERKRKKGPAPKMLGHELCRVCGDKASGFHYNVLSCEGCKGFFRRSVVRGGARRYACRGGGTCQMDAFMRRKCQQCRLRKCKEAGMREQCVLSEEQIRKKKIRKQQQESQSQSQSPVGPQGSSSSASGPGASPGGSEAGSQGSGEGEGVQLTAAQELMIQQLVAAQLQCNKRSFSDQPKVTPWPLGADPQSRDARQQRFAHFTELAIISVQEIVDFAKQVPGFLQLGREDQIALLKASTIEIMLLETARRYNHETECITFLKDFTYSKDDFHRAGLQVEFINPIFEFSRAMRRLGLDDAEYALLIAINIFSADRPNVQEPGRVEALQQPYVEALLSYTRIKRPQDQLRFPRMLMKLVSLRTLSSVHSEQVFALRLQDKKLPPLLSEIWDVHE
Sequence of Myc proto-oncogene protein (Homo sapiens) (P01106 whole entry, looked up): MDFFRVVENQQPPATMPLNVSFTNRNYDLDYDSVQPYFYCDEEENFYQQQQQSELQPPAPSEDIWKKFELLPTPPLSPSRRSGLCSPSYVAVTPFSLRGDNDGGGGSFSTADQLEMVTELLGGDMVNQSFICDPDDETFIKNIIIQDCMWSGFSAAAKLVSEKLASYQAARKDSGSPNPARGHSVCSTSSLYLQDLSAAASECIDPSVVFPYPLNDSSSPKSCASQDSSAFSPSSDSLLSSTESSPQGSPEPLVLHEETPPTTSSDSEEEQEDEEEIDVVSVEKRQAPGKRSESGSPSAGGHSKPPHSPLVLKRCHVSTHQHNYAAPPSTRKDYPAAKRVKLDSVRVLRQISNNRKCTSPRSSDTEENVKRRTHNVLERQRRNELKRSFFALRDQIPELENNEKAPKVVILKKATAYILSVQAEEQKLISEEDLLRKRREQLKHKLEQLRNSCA
Sequence of Oxysterols receptor LXR-alpha (Homo sapiens) (Q13133 whole entry, looked up, the tested form may be a part): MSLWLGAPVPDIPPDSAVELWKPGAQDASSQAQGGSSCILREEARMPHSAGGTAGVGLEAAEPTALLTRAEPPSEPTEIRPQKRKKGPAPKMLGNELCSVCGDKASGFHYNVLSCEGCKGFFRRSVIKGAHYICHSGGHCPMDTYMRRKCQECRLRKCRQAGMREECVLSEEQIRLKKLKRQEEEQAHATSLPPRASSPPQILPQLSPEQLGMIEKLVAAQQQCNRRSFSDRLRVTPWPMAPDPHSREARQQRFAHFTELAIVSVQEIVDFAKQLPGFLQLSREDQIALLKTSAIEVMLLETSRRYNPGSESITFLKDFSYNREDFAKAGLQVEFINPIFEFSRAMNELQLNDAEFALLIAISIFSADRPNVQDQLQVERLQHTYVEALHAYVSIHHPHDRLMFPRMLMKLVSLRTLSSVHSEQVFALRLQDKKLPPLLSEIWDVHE
Sequence of Nuclear respiratory factor 1 (Homo sapiens) (Q16656 whole entry, looked up): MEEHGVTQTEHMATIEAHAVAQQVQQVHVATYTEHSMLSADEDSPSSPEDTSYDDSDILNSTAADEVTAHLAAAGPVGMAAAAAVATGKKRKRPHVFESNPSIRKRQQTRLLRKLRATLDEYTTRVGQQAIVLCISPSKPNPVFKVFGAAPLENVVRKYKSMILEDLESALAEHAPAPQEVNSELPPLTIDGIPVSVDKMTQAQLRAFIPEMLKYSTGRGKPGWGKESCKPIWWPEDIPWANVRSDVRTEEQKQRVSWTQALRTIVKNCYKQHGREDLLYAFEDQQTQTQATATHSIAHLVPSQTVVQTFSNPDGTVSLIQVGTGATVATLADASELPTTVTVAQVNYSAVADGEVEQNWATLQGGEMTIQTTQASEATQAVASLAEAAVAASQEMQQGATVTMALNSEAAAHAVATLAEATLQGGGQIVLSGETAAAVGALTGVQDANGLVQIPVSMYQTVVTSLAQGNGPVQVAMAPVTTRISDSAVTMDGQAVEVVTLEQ
Sequence of Transcriptional activator Myb (Homo sapiens) (P10242 whole entry, looked up): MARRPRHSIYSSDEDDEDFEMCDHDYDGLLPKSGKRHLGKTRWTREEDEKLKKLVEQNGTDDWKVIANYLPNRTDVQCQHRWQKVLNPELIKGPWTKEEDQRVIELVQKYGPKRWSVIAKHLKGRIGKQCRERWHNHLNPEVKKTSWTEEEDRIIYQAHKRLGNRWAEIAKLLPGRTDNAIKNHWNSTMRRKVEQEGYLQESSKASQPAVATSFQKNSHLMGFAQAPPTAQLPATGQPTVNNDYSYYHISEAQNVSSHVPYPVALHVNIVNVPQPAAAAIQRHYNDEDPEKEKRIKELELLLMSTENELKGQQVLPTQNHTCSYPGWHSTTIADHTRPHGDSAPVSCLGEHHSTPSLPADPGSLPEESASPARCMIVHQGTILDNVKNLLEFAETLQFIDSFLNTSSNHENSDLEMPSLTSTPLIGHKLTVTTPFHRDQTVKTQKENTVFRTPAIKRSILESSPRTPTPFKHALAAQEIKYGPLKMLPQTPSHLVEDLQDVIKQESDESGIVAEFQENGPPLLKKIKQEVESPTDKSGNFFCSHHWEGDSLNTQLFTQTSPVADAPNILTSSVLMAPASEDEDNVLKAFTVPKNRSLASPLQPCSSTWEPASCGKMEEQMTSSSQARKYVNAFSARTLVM
Sequence of Glucocorticoid receptor (Homo sapiens) (P04150 whole entry, looked up, the tested form may be a part): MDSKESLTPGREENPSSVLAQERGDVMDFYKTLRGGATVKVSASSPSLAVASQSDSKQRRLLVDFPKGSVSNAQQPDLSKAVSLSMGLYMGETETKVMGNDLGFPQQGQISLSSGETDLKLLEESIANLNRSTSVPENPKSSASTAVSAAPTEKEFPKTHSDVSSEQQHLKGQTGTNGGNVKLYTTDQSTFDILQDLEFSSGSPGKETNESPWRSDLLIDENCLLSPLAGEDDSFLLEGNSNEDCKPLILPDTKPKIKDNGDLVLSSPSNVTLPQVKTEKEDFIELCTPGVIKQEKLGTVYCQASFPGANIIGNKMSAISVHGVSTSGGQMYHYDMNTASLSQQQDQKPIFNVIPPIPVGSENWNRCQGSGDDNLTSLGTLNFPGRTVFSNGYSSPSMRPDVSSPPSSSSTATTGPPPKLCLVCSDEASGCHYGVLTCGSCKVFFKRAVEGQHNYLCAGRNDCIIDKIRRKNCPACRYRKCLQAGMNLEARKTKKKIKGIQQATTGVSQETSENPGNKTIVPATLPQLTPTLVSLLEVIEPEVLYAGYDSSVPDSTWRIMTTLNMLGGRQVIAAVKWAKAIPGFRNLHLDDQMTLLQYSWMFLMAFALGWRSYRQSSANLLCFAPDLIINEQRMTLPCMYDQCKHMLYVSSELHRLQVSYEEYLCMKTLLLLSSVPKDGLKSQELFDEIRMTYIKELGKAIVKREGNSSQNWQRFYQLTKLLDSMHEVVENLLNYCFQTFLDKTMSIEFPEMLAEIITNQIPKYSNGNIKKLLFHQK
Sequence of Nuclear receptor subfamily 4 group A member 2 (Homo sapiens) (P43354 whole entry, looked up, the tested form may be a part): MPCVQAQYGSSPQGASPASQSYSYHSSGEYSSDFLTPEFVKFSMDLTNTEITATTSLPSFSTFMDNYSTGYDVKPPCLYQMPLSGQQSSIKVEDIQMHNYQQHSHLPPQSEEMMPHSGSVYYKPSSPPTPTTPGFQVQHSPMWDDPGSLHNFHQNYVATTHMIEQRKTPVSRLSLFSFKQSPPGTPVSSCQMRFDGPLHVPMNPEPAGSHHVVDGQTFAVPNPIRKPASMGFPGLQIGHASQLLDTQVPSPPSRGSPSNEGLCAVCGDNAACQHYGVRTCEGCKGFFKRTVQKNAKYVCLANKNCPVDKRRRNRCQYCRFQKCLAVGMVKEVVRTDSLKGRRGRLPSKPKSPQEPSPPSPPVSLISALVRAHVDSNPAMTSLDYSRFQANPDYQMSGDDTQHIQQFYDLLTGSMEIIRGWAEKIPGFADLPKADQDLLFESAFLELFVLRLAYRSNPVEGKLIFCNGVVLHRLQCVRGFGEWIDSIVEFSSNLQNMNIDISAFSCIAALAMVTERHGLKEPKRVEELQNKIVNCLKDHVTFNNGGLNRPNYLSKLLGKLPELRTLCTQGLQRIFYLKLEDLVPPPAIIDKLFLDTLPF
Sequence of Cellular tumor antigen p53 (Homo sapiens) (P04637 whole entry, looked up): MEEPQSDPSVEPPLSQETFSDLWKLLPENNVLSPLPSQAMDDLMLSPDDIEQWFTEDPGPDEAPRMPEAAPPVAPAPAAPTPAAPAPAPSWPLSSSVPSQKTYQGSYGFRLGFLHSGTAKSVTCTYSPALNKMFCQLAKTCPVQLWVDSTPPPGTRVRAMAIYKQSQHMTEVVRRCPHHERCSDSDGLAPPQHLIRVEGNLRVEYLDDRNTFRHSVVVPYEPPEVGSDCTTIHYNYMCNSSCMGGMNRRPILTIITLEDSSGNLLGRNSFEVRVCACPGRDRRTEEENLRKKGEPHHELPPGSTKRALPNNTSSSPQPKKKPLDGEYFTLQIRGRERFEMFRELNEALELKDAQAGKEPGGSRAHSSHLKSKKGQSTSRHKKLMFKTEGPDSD
Sequence of Bile acid receptor (Homo sapiens) (Q96RI1 whole entry, looked up, the tested form may be a part): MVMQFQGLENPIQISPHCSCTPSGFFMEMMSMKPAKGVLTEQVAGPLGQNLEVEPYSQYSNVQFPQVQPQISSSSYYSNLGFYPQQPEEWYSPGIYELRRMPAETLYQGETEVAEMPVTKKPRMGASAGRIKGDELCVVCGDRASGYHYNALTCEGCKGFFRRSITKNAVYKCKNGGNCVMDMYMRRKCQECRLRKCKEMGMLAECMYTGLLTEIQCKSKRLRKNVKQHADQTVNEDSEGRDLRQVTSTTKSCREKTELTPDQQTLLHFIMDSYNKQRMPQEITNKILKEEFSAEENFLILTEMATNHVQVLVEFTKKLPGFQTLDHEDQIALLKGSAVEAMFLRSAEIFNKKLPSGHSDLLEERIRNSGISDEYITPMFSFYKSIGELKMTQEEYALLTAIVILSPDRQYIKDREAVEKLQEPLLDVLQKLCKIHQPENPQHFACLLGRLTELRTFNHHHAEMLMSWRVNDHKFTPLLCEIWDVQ

C=CCOC(=O)c1ccccc1C(=O)OCC=C
active: [2] 25.1 µM | [8] 27.2 µM
inactive: [1] | [3] | [4] | [5] | [6] | [7] | [9] | [10] | [11] | [12] | [13] | [14]

CCCCCCCCCCCCCO
inactive: [15] | [3] | [4] | [16] | [17] | [6] | [9] | [10]
active: [8] 57.4 µM | [11] 33.1 µM | [12] 33.7 µM | [13] 35.6 µM | [14] 38.8 µM

COc1cc(C=O)ccc1O
inactive: [1] | [18] | [6] | [7] | [8] | [9] | [10] | [11] | [12] | [13] | [14]

CC(CO)OC(C)CO (stereo unspecified) (tested in a mixture with another compound)
inactive: [1] | [4] | [16] | [18] | [17] | [6] | [19] | [7] | [8] | [9] | [10] | [11] | [12] | [13] | [14]

O=c1[nH]cc(F)c(=O)[nH]1
active: [10] 11.5 µM
inactive: [15] | [16] | [5] | [17] | [6] | [19] | [8] | [9] | [11] | [12] | [13] | [14]

CC(C)(C)c1cc(O)c(C(C)(C)C)cc1O
active: [17] 162 µM | [6] 30.6 µM | [8] 30.5 µM | [9] 33 µM | [11] 7.03 µM | [13] 9.79 µM | [14] 6.65 µM
inactive: [15] | [2] | [3] | [4] | [16] | [5] | [18] | [7] | [10] | [12]

Cc1ccccc1Cl
inactive: [1] | [2] | [3] | [4] | [18] | [17] | [6] | [8] | [9] | [10] | [11] | [12] | [13] | [14]

O=C(N[C@@H](Cc1ccccc1)[C@@H](O)C(=O)N1C[C@@H](O)[C@@H](O)C1)c1cc2cc(Cl)ccc2[nH]1
active: [8] 91.9 µM
inactive: [15] | [4] | [16] | [18] | [17] | [6] | [7] | [9] | [10] | [11] | [12] | [13] | [14]

CC(C)c1ccc(C(=O)N=C(N)N)cc1S(C)(=O)=O
inactive: [15] | [3] | [4] | [16] | [6] | [19] | [7] | [8] | [9] | [10] | [11] | [12] | [13] | [14]

Cc1ccc(C)c(C)c1
inactive: [15] | [5] | [18] | [17] | [6] | [19] | [7] | [8] | [9] | [10] | [11] | [12] | [13] | [14]

CCc1c(C(=O)NN2CCCCC2)nn(-c2ccc(Cl)cc2Cl)c1-c1ccc(Br)cc1
active: [17] 7.79 µM | [8] 1.53 µM | [11] 11.7 µM | [12] 6.7 µM | [13] 11.1 µM | [14] 8.48 µM
inactive: [1] | [16] | [5] | [6] | [19] | [7] | [9] | [10]

COCCOCCOC
inactive: [1] | [2] | [3] | [17] | [6] | [19] | [7] | [8] | [9] | [10] | [11] | [12] | [13] | [14]

Cc1cc(=O)[nH]c(=S)[nH]1
inactive: [1] | [4] | [5] | [18] | [17] | [6] | [19] | [7] | [8] | [9] | [10] | [11] | [12] | [13] | [14]

CCCCc1ccc2c(n1)[C@@H](c1ccc(OC)cc1C[C@H](C)C(=O)O)[C@H](C(=O)O)[C@H]2c1ccc2c(c1)OCO2
inactive: [1] | [2] | [3] | [16] | [18] | [6] | [19] | [8] | [9] | [10] | [11] | [12] | [13] | [14]
